According to PubChem BioAssay (NCATS):
Records with an inconclusive call do not appear. Active and inactive are the calls of the source. Unless noted, calls follow the shape of the dose curve; as a rule, active = well fitted curve in the direction sought with a large enough effect; inconclusive = small, poorly fitted or top-dose-only effect, or another doubt; inactive = no such curve, though single readings can be large; an effect the other way counts as inactive or inconclusive.

What was measured:
[1] = target: ATP-dependent 6-phosphofructokinase (Trypanosoma brucei brucei) (UniProt O15648); assay: qHTS Assay to Find Inhibitors of T. brucei phosphofructokinase: hit validation (AID 492961);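 also: luminescence reports ADP formed as PFK phosphorylates fructose-6-phosphate with ATP; % is scaled to controls: 0 for no effect and ±100 for the full control effect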
In short: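 In this biochemical qHTS validation, titrated compounds were tested against 1.25 nM PFK with 0.1 mM ATP and 0.5 mM F6P. Percent activity came from controls lacking or containing enzyme.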

CP192 = assay: qHTS profiling for inhibitors of Plasmodium falciparum proliferation (AID 504749);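 also: 0% = DMSO vehicle and full inhibition = artemisinin control; nearly all actives have a fitted effect of over 60% in size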; conditions: P. falciparum in erythrocytes, SYBR Green DNA, 72 h; series mostly up to 28.7 µM
In short: (§1)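 Infected RBCs, 0.3% parasitemia/2.5% Hct final; cpd 72 h, 37 C, 5% CO2; lysis buffer with saponin/triton/SYBR Green I, o/n RT dark; FI 485/535; norm. to artemisinin (0.29 uM) and DMSO.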

CP194 = assay: as above; conditions: P. falciparum in erythrocytes, SYBR Green DNA, 72 h; series mostly up to 28.7 µM
In short: as §1

CP201 = assay: as above; conditions: P. falciparum in erythrocytes, SYBR Green DNA, 72 h; series mostly up to 28.7 µM
In short: as §1

CP203 = assay: as above; conditions: P. falciparum in erythrocytes, SYBR Green DNA, 72 h; series mostly up to 28.7 µM
In short: as §1

CP211 = assay: as above; conditions: P. falciparum in erythrocytes, SYBR Green DNA, 72 h; series mostly up to 28.7 µM
In short: as §1

CP215 = assay: as above; conditions: P. falciparum in erythrocytes, SYBR Green DNA, 72 h; series mostly up to 28.7 µM
In short: as §1

CP266 = assay: as above; conditions: P. falciparum in erythrocytes, SYBR Green DNA, 72 h; series mostly up to 28.7 µM
In short: as §1

CP268 = assay: as above; conditions: P. falciparum in erythrocytes, SYBR Green DNA, 72 h; series mostly up to 28.7 µM
In short: as §1

CP269 = assay: as above; conditions: P. falciparum in erythrocytes, SYBR Green DNA, 72 h; series mostly up to 28.7 µM
In short: as §1

CP291 = assay: as above; conditions: P. falciparum in erythrocytes, SYBR Green DNA, 72 h; series mostly up to 28.7 µM
In short: as §1

CP305 = assay: as above; conditions: P. falciparum in erythrocytes, SYBR Green DNA, 72 h; series mostly up to 28.7 µM
In short: as §1

CP325 = assay: as above; conditions: P. falciparum in erythrocytes, SYBR Green DNA, 72 h; series mostly up to 28.7 µM
In short: as §1

CP329 = assay: as above; conditions: P. falciparum in erythrocytes, SYBR Green DNA, 72 h; series mostly up to 28.7 µM
In short: as §1

DIV17 = assay: as above; conditions: P. falciparum in erythrocytes, SYBR Green DNA, 72 h; series mostly up to 28.7 µM
In short: as §1

PC26 = assay: as above; conditions: P. falciparum in erythrocytes, SYBR Green DNA, 72 h; series mostly up to 28.7 µM
In short: as §1

[2] = qHTS assay for small molecule agonists of the antioxidant response element (ARE) signaling pathway measured by Nrf2-dependant transcriptional activity - cell viability counter screen (AID 720653; active = well fitted curve in the direction sought with a large enough effect in the repeat runs; an effect the other way counts as inactive or inconclusive; also: % is scaled to controls: 0 for no effect and ±100 for the full control effect); conditions: ARE-bla HepG2 viability, CellTiter-Glo ATP luminescence, 16 h; max response: hits give low values
In short: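 Cytotoxicity counter screen: intracellular ATP quantified by CellTiter-Glo luminescence in the same ARE-bla HepG2 plates, after 16 h compound exposure and a 2 h beta-lactamase substrate step.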

[3] = qHTS assay for small molecule activators of the human pregnane X receptor (PXR) signaling pathway (AID 720659; call rule not given here; also: 0% is about no effect)
[4] = Confirmation and Secondary Assay for Modulators of Hemoglobin Beta Chain Splicing at IVS2 654 locus (AID 910);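 also: HeLa cells stably carrying EGFP split by mutant beta-globin IVS2-654 intron; % of control where 0% means no effect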
In short: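 Readout: per-well total peak green fluorescence (488 nm ex, 500–520 nm em) from objects 5–250 µm, reflecting correct splicing of an EGFP-654 reporter. Compounds were applied for 2 days at 37 °C to overnight-plated HeLa EGFP-654 cells; controls were DMSO and 500 nM IVS2-654 PNA.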

[5] = Confirmation and Secondary Assay for Modulators of Hemoglobin Beta Chain Splicing at IVS2 705 locus (AID 930);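 also: HeLa cells stably expressing the EGFP-705 splicing reporter; GFP fluorescence per well restored by corrected splicing of the IVS2-705 intron in EGFP; % of control where 0% means no effect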
In short: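 HeLa cells stably carrying EGFP interrupted by mutant beta-globin intron 2 (IVS2-705) treated 2 days at 37C with compound; 500 nM antisense PNA as control. Correct splicing read as total peak GFP intensity per well by laser-scanning cytometry.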

Sequence of ATP-dependent 6-phosphofructokinase (Trypanosoma brucei brucei) (O15648 whole entry, looked up): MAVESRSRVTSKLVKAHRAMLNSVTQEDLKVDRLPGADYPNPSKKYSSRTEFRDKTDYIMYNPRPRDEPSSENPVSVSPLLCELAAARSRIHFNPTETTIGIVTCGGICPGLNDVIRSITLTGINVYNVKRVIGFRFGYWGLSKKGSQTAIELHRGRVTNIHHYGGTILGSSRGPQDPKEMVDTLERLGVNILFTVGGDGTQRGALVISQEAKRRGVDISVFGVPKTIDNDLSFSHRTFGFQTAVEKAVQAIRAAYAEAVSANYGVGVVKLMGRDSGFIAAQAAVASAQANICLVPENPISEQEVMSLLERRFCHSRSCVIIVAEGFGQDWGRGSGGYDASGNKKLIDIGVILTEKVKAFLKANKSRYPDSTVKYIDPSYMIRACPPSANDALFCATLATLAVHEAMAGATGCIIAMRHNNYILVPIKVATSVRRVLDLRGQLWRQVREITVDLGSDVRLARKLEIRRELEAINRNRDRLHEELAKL

CC(C)CN(C[C@@H](OP(=O)(O)O)[C@H](Cc1ccccc1)NC(=O)O[C@@H]1CCOC1)S(=O)(=O)c1ccc(N)cc1
inactive: outcome [1] | Potency (CP192) | Potency (CP194) | Potency (CP201) | Potency (CP203) | Potency (CP211) | Potency (CP215) | Potency (CP266) | Potency (CP268) | Potency (CP269) | Potency (CP291) | Potency (CP305) | Potency (CP325) | Potency (CP329) | Potency (DIV17) | Potency (PC26)

CCCCCCCCOC(=O)c1cc(O)c(O)c(O)c1
inactive: max response [2] -10.2% | outcome [3]

O=C1CC(c2ccccc2)Oc2ccccc21 (centres undefined)
inactive: Potency [4] | Potency [5]

O=C(O)CCCCCCCCC(=O)O
inactive: max response [2] -1.89% | outcome [3]

O=C(O)c1cc(O)c2c(c1)[C@H]([C@H]1c3cc(C(=O)O)cc(O)c3C(=O)c3c(O[C@@H]4OC(CO)C(O)C(O)C4O)cccc31)c1cccc(O[C@@H]3OC(CO)C(O)C(O)C3O)c1C2=O (some centres undefined)
inactive: Potency [4] | Potency [5]
